Assay outcomes from PubChem BioAssay.
Hits are enriched below; roughly 2.1% of the tested compounds scored in any of these assays.
aSyn rescue = qHTS of alpha-syn Inhibitors; Yeast expressing alpha-synuclein, growth rescue, BacTiter-Glo, 24 h; AID 652106, 2013; Potency, µM (series often up to 46.1 µM), without a hit: at the top dose growth rescue (activation), most hits filed as activators; 370,000 compounds, 0.14% hits; note: % of control where 0% means no effect; nearly all actives have a fitted effect of over 65% in size
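Galactose-induced alpha-syn yeast (OD600=0.02, raffinose-pregrown) + pinned cpd, 24 hr, 30 deg C; growth by BacTiter-Glo luminescence. Growth restoration scores as activation.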
Abeta rescue = qHTS for compounds that reverse cellular toxicity of Amyloid beta (A-beta) peptide in yeast: Primary Screen | yeast expressing A-beta42, growth rescue, OD600, 48 h; response scale: 0% DMSO, 100% iron-clioquinol control | Potency, µM (series often up to 46.1 µM), most hits filed as activators | 410,000 compounds, 0.063% hits | AID 1347071, 2019; note: nearly all actives have a fitted effect of over 55% in size
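Growth rescue measured by 600 nm absorbance after 48 h yeast culture at 30 C with compound. Values normalized between DMSO and an equimolar ferric chloride plus clioquinol control.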
FUS yeast rescue = qHTS for Suppressors of FUS Proteinopathy: Primary screen using FUS-linked yeast assay. Potency, µM (highest dose often 76.6 µM), actives largely listed as activators. S. cerevisiae FUS-expressing, growth rescue, OD600, 24 h. 390,000 compounds, 0.24% hits;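 note: plate controls were DMSO vehicle for no effect and reference control for full effect; nearly all actives have a fitted effect of over 55% in size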
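FUS-expressing yeast, raffinose-pregrown, induced in 2% galactose minimal medium at OD 0.005; compounds in a dilution series, 24hr at 30C. Growth restoration read as absorbance at 600 nm. CP55940 positive control, DMSO negative.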
TDP-43 yeast inh = qHTS of TDP-43 Inhibitors; Potency, µM (highest dose often 46.1 µM), for the others: at the top dose growth rescue (activation), actives largely listed as activators; 410,000 compounds, 1.8% hits; TDP-43 expressing yeast growth rescue, BacTiter-Glo, 24 h; note: % of control where 0% means no effect; nearly all actives have a fitted effect of over 50% in size
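Galactose-induced TDP-43 yeast, OD600=0.02, compound pinned; 24 hr, 30 deg C; BacTiter-Glo luminescence for growth. Inhibitors of TDP-43 toxicity read as activators.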
* = called active by the depositor; i = inactive; ? = inconclusive; nt = not tested or not shown. Calls come from the whole dose curve; as a rule, active = well fitted curve in the direction sought with a large enough effect; inconclusive = small, poorly fitted or top-dose-only effect, or another doubt; inactive = no such curve, though single readings can be large; an effect the other way counts as inactive or inconclusive. Potency is the fitted concentration of half-maximal effect.

SMILES | aSyn rescue | Abeta rescue | FUS yeast rescue | TDP-43 yeast inh
CC(C)CCN1C(=O)COc2ccccc2C1c1nnnn1-c1ccc2c(c1)OCCO2 (stereo unspecified) | nt | nt | i | nt
COc1ccc(Cn2nnnc2C(c2cc3cc(C)ccc3[nH]c2=O)N2CCOCC2)cc1 (stereo unspecified) | -1% | i | i | -19%
Nc1[nH]ncc1N=Nc1ccc(Cl)cc1 | 15% | i | i | 18µM*
O=C(c1ccccc1)c1c[nH]c(C(=O)C(Cl)(Cl)Cl)c1 | 1% | i | i | 12%
c1ccc(Cn2c(SCC3CCC3)nnc2-c2cccnc2)cc1 | nt | nt | i | nt
Cc1cccc2sc(N(Cc3cccnc3)C(=O)COc3ccccc3)nc12 | nt | i | i | 11µM*
CCn1c(-c2csc3ccccc23)n[nH]c1=S | 2% | i | nt | 22µM*
COC(=O)NNC(=O)c1ccc(C)c(Br)c1 | 2% | ? | nt | 20µM*
COc1cccc(C(=O)Nc2cccc(NC(=O)c3ccc(Cl)cc3Cl)c2)c1 | nt | i | i | 11µM*
Cc1cccc(NC(=O)N2CCC(c3nc4ccccc4o3)CC2)c1 | 5% | i | i | 0%
CC(C)(C)NC(=O)C(c1ccncc1)n1c(=O)c(-c2cc3ccccc3[nH]2)nc2ccccc21 (stereo unspecified) | ? | i | ? | 23%
COc1cccc(/C=C2\CCC(C3CCCC3)C2=O)c1OC (stereo unspecified) | -10% | i | 7.9µM* | ?
CN(C(=O)CSc1nc(-c2ccccc2)cn1N)C(c1ccccc1)c1ccccc1 | -7% | i | 32µM* | 1%
Cc1cc(C)c(C)c(S(=O)(=O)N2CCC(C(=O)N3CCN(c4ccc(F)cc4)CC3)CC2)c1C | 8% | i | i | ?
N#CCC[C@H]1CC[C@]2(CCCN(Cc3cccc4ccccc34)C2)O1 | nt | nt | i | nt
COc1ccc(S(=O)(=O)Oc2ccc3cccc(N)c3c2)cc1 | ? | ? | i | 16µM*
Cc1cccc(Cc2cnc(N3C(=N)SC(C)C3=O)s2)c1 (stereo unspecified) | 10µM* | ? | i | 22µM*
CCc1nnc(NC(=O)c2nc(SCc3ccccc3F)ncc2Cl)s1 | nt | i | i | 18µM*
COc1ccc(C2OCCNC3C2C(=O)N(Cc2ccc(OC)cc2OC)C3Cc2ccccc2)cc1 (stereo unspecified) | nt | nt | i | nt
CCCCN1C(C(=O)c2ccccc2)=C(OC(=O)CC)c2ccccc2S1(=O)=O | nt | i | i | 22µM*
Cc1ccccc1CC(=O)Nc1nnc(-c2cccnc2)s1 | nt | nt | i | nt
COc1ccc(-c2csc(Nc3ncccc3C)n2)cc1OC | -30% | i | i | 14µM*
O=C(Nc1cccc(Cl)c1)O[C@@H]1CC[C@@]23CCCN2C(=O)CCC[C@H]3C1 | nt | nt | i | nt
O=C(CSc1ccc(Cl)cc1)N1N=CCC1c1ccccc1 (stereo unspecified) | -6% | i | i | 13µM*
O=C(CC(c1ccccc1)c1ccccc1)OCn1nnc2ccccc2c1=O | 14% | i | i | 18µM*
SMILES | aSyn rescue | Abeta rescue | FUS yeast rescue | TDP-43 yeast inh
O=S(=O)(c1ccccc1F)N1CCN(c2nc(-c3cccs3)nc3ccccc23)CC1 | -1% | nt | nt | nt
CC(C)c1ccc(NC(=O)CS(=O)(=O)c2cccc3nsnc23)cc1 | ? | i | i | 25µM*
COC(=O)[C@@]12CCCN1[C@H](c1ccc(-c3ccc(Cl)c(Cl)c3)c(OC)c1)[C@H]1C(=O)N(C)C(=O)[C@H]12 | -7% | i | 35µM* | ?
C[C@H](CO)N1C[C@H](C)[C@@H](CN(C)C(=O)Nc2ccc3c(c2)OCO3)Oc2ccc(NC(=O)Cc3ccccc3)cc2C1=O | 8% | i | i | 1%
CCNC(=S)N/N=C/c1cc(C)ccc1C | 2% | 4.5µM* | i | 22%
CCN(CC)c1ccc(/C=N/NC(=O)c2nnn(-c3nonc3N)c2C(C)C)c(O)c1 | 14µM* | 14µM* | ? | ?
COc1ccc(S(=O)(=O)NCC(c2cccs2)S(=O)(=O)c2ccccc2)cc1OC (stereo unspecified) | nt | i | i | 3.2µM*
O=C(NCC1CCCO1)c1cc2ccccc2[nH]1 (stereo unspecified) | -9% | i | i | 13%
COC(=O)CC1(c2cccc3ccccc23)C(=O)c2ccccc2C1=O | 6% | i | i | 22µM*
O=C(COc1ccccc1)Nc1nnc(-c2ccc(F)cc2)o1 | 18µM* | ? | i | ?
C#CCOC(=O)c1cc(Cl)c(=O)n(Cc2ccc(Cl)cc2Cl)c1 | 8% | i | i | 20µM*
O=C(OCc1ccccc1Cl)c1ccc(-n2cnnc2)cc1 | 12% | i | i | 13µM*
COc1ccc(NC(=O)COc2ccccc2)cc1Cl | -8% | i | i | 11µM*
Cc1ccccc1N1CCN(C(=O)CCn2nnc3ccccc32)CC1 | nt | nt | i | nt
CCCCc1ccc(-c2noc(CCC(=O)NCC)n2)cc1 | nt | nt | i | nt
CCN(CC)c1nn2c(=O)c(C(=O)NCc3cccc(C)c3)cnc2s1 | nt | i | i | 0%
COc1ccc(-c2nc3c4ccccc4ccn3c2Cc2cccc(Cl)c2)cc1OC | 17% | i | i | 14µM*
COC(=O)c1ccc(OCC2c3cc(OC)c(OC)cc3CCN2C(=O)c2ccc(F)cc2)cc1 (stereo unspecified) | 9% | i | ? | 35µM*
COC(=O)c1ccc(Cn2ccc3ccc(-c4ccc5ccn(C(=O)c6ccccc6OC)c5c4)cc32)cc1 | nt | nt | i | nt
O=C1SC(Nc2ccc(Cl)cc2)C(=O)N1Cc1ccccc1 (stereo unspecified) | nt | ? | i | ?
O=C(c1cc(Cl)cc(Cl)c1)N1CC[C@H]2[C@H](CCCN2Cc2ccccc2)C1 | nt | nt | i | nt
CCCCOCCCNC(=O)C[C@H]1C(=O)N(Cc2ccc(OC)cc2)C2=CCCCC[C@@]21C(=O)OC | nt | nt | i | nt
CC(=O)O[C@H]1CC[C@@]2(C)C(CCC3C2CC[C@]2(C)OC(=O)CCC32)C1 (stereo partly specified) | 19% | i | i | 35µM*
